Screening results from PubChem.
GPR151 ag: activates the human receptor GPR151 | 650,000 tested, 1% active | Q8TDV0 | activation, % at 11.2 µM | PathHunter beta-arrestin GPR151 cells, luminescence; in the data active means activation above about 4.9%
TEAD-YAP inh: TEAD-YAP interaction inhibition; 640,000 tested, 1.4% active; inhibition, % at 9.12 µM; HEK-TIYL cells, TEAD-Gal4/YAP UAS-luciferase luminescence; in the data active means inhibition above about 32%
MITF inh: blocks human microphthalmia-associated transcription factor; AlphaScreen MITF homodimerization, bead proximity signal; inhibition, % at 2.6 µM; O75030; 650,000 tested, 0.91% active; in the data active means inhibition above about 50%
Target sequence (O75030 whole entry, looked up): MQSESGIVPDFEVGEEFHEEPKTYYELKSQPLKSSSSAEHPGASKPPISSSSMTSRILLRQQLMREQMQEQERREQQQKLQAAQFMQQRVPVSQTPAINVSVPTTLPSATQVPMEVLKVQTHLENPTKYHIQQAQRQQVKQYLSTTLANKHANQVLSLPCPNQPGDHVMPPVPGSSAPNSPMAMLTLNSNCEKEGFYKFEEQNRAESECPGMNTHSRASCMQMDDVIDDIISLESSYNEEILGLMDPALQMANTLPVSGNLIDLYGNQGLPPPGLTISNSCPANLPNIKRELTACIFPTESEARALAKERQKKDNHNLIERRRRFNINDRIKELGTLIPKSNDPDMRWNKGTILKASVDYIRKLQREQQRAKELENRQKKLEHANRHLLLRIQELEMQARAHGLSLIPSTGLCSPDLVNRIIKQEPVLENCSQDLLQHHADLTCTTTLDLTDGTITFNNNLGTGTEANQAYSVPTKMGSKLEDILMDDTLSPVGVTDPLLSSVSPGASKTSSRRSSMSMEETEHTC
FBW7 act: human FBW7 E3 ligase activation, primary screen. Q969H0. AlphaScreen FBW7–phospho-cyclin E peptide binding, activator screen. normalized activity (activation), % at 26.1 µM. 650,000 tested, 0.13% active. AID 1259310; in the data active means normalized activity above about 1.9%;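 further: purified mutant Fbw7 with reduced substrate affinity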
Of the large screens only hits and unclear results are named; the others gave an inactive call; ! = not confirmed by another sample. Rows were chosen to be rich in hits. Some 3.4% of all compounds tested hit in one or more screens of this group.

CCOC(=O)C1=C(N)n2c(s/c(=C/c3ccccc3)c2=O)=C(C(=O)OCC)C1c1ccccc1 (stereo not drawn)	none
CCN1C(=O)/C(=C\c2cc(C)n(-c3ccccc3F)c2C)C(C(=O)OC)=C1C	TEAD-YAP inh 38
O=C(O)CN1C(=O)CC(N2C(=O)/C(=C/c3ccc(Cl)cc3)SC2=S)C1=O (stereo not drawn)	none
CC1=NN(c2cccc(C(=O)O)c2)C(=O)/C1=C\c1cc2c(cc1Cl)OCO2	MITF inh 61
O=C(c1ccco1)N1CCN(c2ncc(-c3cccnc3)n3ccnc23)CC1	FBW7 act 2.3
COc1cccc(NC(=O)c2cnc(SCC(=O)N3CCN(c4ccccc4)CC3)n(C)c2=O)c1	TEAD-YAP inh 35.5
CC(=O)Nc1cccc(-c2cnc(NCc3cccc(Cl)c3)c3nccn23)c1	TEAD-YAP inh 69
NCC(O)c1ccc(O)c(O)c1 (stereo not drawn)	MITF inh 77!
O=C1CCCN1CCCNc1nc(-c2cccs2)nc2c1ncn2-c1ccsc1	TEAD-YAP inh 55
CCOC(=O)C(=N\O)/C(C)=N/NC(=O)CC#N	MITF inh 71
Cc1ccccc1/C=C1\SC(=S)N(CCCC(=O)O)C1=O	TEAD-YAP inh 45
Cc1ccc(C(=O)NC2=NCCS2)cc1	none
COc1cc(/C=C2/C(=O)N(c3cccc(C(=O)O)c3)N=C2C)cc2sc(=O)oc12	MITF inh 61
Cc1ccc(F)cc1NC(=O)CN1C(=O)NC(CC(C)C)C1=O (stereo not drawn)	none
CCCn1c(-c2ccc(N)cc2)nc2ccccc21	TEAD-YAP inh 35
O=C(c1ccc([N+](=O)[O-])cc1)N1CCCc2ccccc21	none
COc1ccc(/C=C2\SC(=O)N(CO)C2=O)c(OC)c1	none
Cc1cc(=O)[nH]c(N/N=C/c2cc(C)n(-c3ccccc3)c2C)n1	none
COc1ccccc1N1CCN(C2CCCN(Cc3ccncc3)C2)CC1 (stereo not drawn)	none
COc1ccccc1NC(=O)c1cnc(N2CCN(c3ncccn3)CC2)c2ccccc12	TEAD-YAP inh 60.3
COc1cccc(-c2cc3nc(C4CCCNC4)cc(N)n3n2)c1 (stereo not drawn)	TEAD-YAP inh 37
Cc1cc(C)n(-c2ccc(C(=O)OCC(=O)c3ccccc3)cc2)n1	none
Clc1nc(NCc2nc3ccccc3[nH]2)c2ncn(-c3ccccc3)c2n1	none
Cc1ccc(-c2c[n+]3ccccc3n2-c2ccccc2)cc1	TEAD-YAP inh 80
OCCC1CN(Cc2cc(F)cc(F)c2)CCN1Cc1ccccc1F (stereo not drawn)	none
CCOc1ccc(-c2nnc3s/c(=C\c4ccc(Cl)cc4)c(=O)n23)cc1	none
COc1ccc(C(=O)Nn2c(SCc3cccc(Br)c3)nc3ccccc3c2=O)cc1	TEAD-YAP inh 52
CCc1c(-c2ccccc2)n(CCO)c2nc3c(c(=O)n(C)c(=O)n3C)n12	TEAD-YAP inh 64.3
CCCn1c(SCC(=O)N2c3ccccc3CC2C)nnc1-c1cccnc1 (stereo not drawn)	none
CC1(C(=O)O)CCC(C(=O)NNc2ncnc3ccccc23)C1(C)C (stereo not drawn)	none
O=C(NN1C(=O)C2C3C=CC(C3)C2C1=O)c1ccncc1 (stereo not drawn)	none
FC(F)(F)Oc1cccc(-c2nccc(NCCCN3CCOCC3)n2)c1	none
C[n+]1ccccc1NCCCN1CCOCC1	FBW7 act 3.8
CC(C)NC(=O)c1ccccc1NS(=O)(=O)Cc1ccccc1	none
O=c1cc2oc3cc(O)c(O)cc3c(-c3ccc([N+](=O)[O-])o3)c-2cc1O	MITF inh 106
C=C1C(=O)OC23C1CCC(C)C2CCC1(C)OC13 (stereo not drawn)	TEAD-YAP inh 61
O=C(CN1C(=O)[C@@H]2CCCN2C(=O)c2ccccc21)Nc1ccccc1F	none
COc1ccc(-n2nc(C(=O)NCC(=O)NCCCN3CCCC3)c3ccccc3c2=O)cc1	none
CCOc1ccc(-c2[nH]nc3c2C2(C(=O)N(CC(=O)OC)c4ccccc42)C(C#N)=C(N)O3)cc1 (stereo not drawn)	none
C=C1c2cc(C)cc(C)c2NC(=O)N1CC	none
COc1ccccc1CN1CCNC(=O)C1CC(=O)NCc1ccc(F)cc1 (stereo not drawn)	none
CCOc1ccc(-n2c(N)c(C(=O)Nc3ccccc3C)sc2=S)cc1	none
CC(C)C(=O)NC(c1ccc(N(C)C)cc1)c1ccc2cccnc2c1O (stereo not drawn)	TEAD-YAP inh 84
CCOC(=O)N1CCc2c(sc(NC(=O)c3ccc(N(C)C)cc3)c2C#N)C1	TEAD-YAP inh 49
CC(C)(C)C1CCc2onc(C(=O)NC3CCCC3)c2C1 (stereo not drawn)	FBW7 act 2.6
COc1ccc(NC(=O)CSC2=C(C#N)C(c3ccc(Cl)cc3)C(C(=O)OCc3ccccc3)=C(C)N2)cc1 (stereo not drawn)	none
Cc1ccc(N(CC(=O)Nc2cc(C)ccc2C)S(=O)(=O)c2c(C)n[nH]c2C)cc1	none
NC1=NC2(CCCCCC2)n2c(nc3ccccc32)N1	TEAD-YAP inh 78
Cc1nn(C)c(C)c1-c1cc(NC2CCN(Cc3ccccc3)CC2)ncn1	none
